From PubChem BioAssay (Tox21) come the findings set out here.

Results filed as inconclusive are left out. Calls of active or inactive are those of the source. The call rests on the fitted dose curve; in most records, active means well fitted inhibition curve with a large enough effect in the repeat runs; inconclusive means weak or mixed curves; inactive means no such curve, though single readings can be large or run the other way.
On the % scale 0 is the no-effect control and ±100 the full control effect.

Chain of Androgen receptor (Homo sapiens) (P10275 whole entry, looked up): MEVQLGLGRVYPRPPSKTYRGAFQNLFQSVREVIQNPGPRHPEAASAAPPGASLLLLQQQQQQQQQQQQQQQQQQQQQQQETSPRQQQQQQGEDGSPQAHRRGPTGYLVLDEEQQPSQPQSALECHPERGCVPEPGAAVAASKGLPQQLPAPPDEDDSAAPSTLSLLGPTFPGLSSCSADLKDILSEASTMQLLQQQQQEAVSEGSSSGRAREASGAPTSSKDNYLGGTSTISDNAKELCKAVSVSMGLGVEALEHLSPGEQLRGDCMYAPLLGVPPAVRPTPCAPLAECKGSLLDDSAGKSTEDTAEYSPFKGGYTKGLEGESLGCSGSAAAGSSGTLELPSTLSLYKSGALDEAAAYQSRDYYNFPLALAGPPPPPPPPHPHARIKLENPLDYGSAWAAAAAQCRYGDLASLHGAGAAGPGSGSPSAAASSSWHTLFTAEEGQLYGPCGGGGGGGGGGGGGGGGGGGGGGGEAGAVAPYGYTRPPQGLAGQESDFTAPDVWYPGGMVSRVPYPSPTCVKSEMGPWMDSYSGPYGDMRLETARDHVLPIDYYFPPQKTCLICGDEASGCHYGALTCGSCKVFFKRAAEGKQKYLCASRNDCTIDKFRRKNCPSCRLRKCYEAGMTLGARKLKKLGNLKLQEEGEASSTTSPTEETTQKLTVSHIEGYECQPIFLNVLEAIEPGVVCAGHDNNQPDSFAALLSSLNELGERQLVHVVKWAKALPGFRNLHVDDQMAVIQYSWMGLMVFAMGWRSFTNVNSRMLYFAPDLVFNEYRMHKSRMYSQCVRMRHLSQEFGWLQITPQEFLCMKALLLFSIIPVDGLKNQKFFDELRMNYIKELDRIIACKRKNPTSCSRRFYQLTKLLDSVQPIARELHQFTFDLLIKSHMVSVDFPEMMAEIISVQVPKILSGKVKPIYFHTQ

For this test, the target named is Androgen receptor (Homo sapiens) (UniProt P10275). The test is described as follows: qHTS assay to identify small molecule antagonists of the androgen receptor (AR) signaling pathway using the MDA cell line in the presence of 0.5 nM R1881 (AID 1259243). Further: nearly all actives have a fitted effect of over 50% in size. The following applies: MDA-kb2 MMTV-luciferase, R1881 0.5 nM, 16 h; series mostly up to 92.4 µM; activity, negative = inhibition: at the top concentration. An excerpt:
U.S. Tox21 Program National Center for Advancing Translational Sciences [NCATS] NIH Chemical Genomics Center [NCGC] U.S. Environmental Protection Agency [EPA] National Institutes of Environmental Health Sciences [NIEHS] National Toxicology Program [NTP] U.S. Food and Drug Administration [FDA] Tox21 Assay Overview: Androgen receptor (AR) is an important member of the nuclear receptor family. Its signaling plays a critical role in AR-dependent prostate cancer and other androgen related diseases. Considerable attention has been given in the past decades to develop methods to study and screen for the environmental chemicals that have the potential to interfere with metabolic homeostasis, reproduction, developmental and behavioral functions. Therefore AR binding assay for screening androgen antagonists can be used to identify potential endocrine disruptors. MDA-kb2 cells (from ATCC, deposited by Wilson et al.) were used to screen for AR inhibitors against Tox21 compound libraries. These cells are human breast carcinoma cells that were stably transfected with a luciferase reporter gene under control of the MMTV promoter that contains response elements for both androgen receptor (AR) and glucocorticoid receptor (GR). The current screening for identification of AR inhibitors against Tox21 libraries used lower concentration (0.5 nM) of R1881 as a stimulator.
Tox21 Assay Protocol Summary: MDA-kb2 cells (cells cultured without CO2) were dispensed at 3,000 cells/well in 4 uL of culture medium into white wall/solid-bottom 1536-well plates (Corning Life Sciences, Corning, NY) using a Multidrop Combi (ThermoFisher Scientific, Waltham, MA) dispenser. After the assay plates were incubated at a 37C and 0% CO2 for 5 hr, 23 nL of compounds dissolved in DMSO, positive controls or DMSO only was transferred to the assay plate by a Pintool station (Kalypsys, San Diego, CA). The transfer of compounds was followed by the addition of 1 uL of 0.5 nM (final concentration) agonist (R1881)/culture medium using a Flying Reagent Dispenser (FRD, Aurora Discovery, San Diego, CA). The plates were incubated at 37C and 0% CO2 for 16 hr. For luciferase reporter gene assay, 4 uL of ONE-Glo reagent (Promega Corporation, Madison, WI) was added to each well using the FRD and after 30 min incubation at room temperature luminescence intensity was measured using ViewLux plate reader (PerkinElmer, Shelton, CT).
In general terms: qHTS replaces the single test concentration by a dilution series.
Consider `Cc1cc(=O)[nH]c(C(C)C)n1`, for which the result was inactive. Same read-out and setting: under `CCCCC(CC)COC(=O)/C=C\C(=O)OCC(CC)CCCC` (stereo not drawn) stands “inactive”; under `NCCNCCNCCNCCN`, “inactive”; under `OCC1CCCO1` (stereo not drawn), “inactive”. Still for that read-out and setting: to `O=C(O)c1cc(-c2ccccc2)nc2ccccc12` belongs “inactive”; to `C[C@@H]1O[C@@H](OC[C@H]2O[C@@H](Oc3c(-c4ccc(O)c(O)c4)oc4cc(O)cc(O)c4c3=O)[C@H](O)[C@@H](O)[C@@H]2O)[C@H](O)[C@H](O)[C@H]1O`, “inactive”. For the molecule `CCCCCCCCCC(=O)O`, the result was inactive. As for `CC(C)(CO)COC(=O)C(C)(C)CO`, the result was inactive.

On to `O=Nc1ccc(O)cc1`, for which the “activity, negative = inhibition” value is 1.39% (inactive). As to `O=c1c(-c2ccc(O)cc2)coc2cc(O)ccc12`, the outcome was inactive. The same measure, in the same setting: under `CCCCC(CC)C(=O)OCCOCCOCCOC(=O)C(CC)CCCC` (stereo not drawn) stands “inactive”; under `Nc1nc2ncc(CNc3ccc(C(=O)N[C@@H](CCC(=O)O)C(=O)O)cc3)nc2c(=O)[nH]1`, “inactive”; under `Nc1cc(-c2ccncc2)c[nH]c1=O`, “inactive”. Same read-out and setting: to `CCc1ccc(O)cc1` belongs “inactive”; to `Cc1ccc(C)c(C)c1`, “inactive”. For `O=[N+]([O-])c1cc(N(CCO)CCO)ccc1NCCO`, the “activity, negative = inhibition” value is -24.3% (inactive). As to `C=CC(=O)OCCCCCCCC(C)C`, the result was inactive.

On to `O=C1CCCCC1`, for which the result was inactive.
